# Experimental data published in PubChem BioAssay (NCI).
# About 79,000 compounds went through this panel and 15% of them were active in at least one assay; those are over-represented in the sample as a whole. Values without a mark were called inactive. Activity calls are given as the source filed them. Rule as the data show it: active = growth inhibition above about 70%; inactive = the rest.
# Test: NCI Yeast Anticancer Drug Screen. Data for the mec2-1 strain (AID 157)
# Settings: S. cerevisiae mec2-1 strain, at 50.0 µM, stronger effect = higher value
# Experimental: Growth inhibition of yeast strains with defined genetic alterations is measured as a screen for potential anti-cancer activity. Selected strains with alterations in DNA damage repair or cell cycle control were exposed to compounds and growth inhibition was measured relative to vehicle treated controls. The strain used in this assay is mec2-1
row,SMILES,growth inhibition
1,Cc1ccc2nc3c(nc2c1)-c1cccc2cccc-3c12,-43%
2,CC(=O)c1cccc(OCc2ccccc2)c1,2.75%
3,CC1CC2(OC2C)C(=O)OC2CCN(C)C/C=C(/COC(=O)C1(C)O)C2=O (stereo not given),7.05%
4,CC12CCC(CC1)C(C)(C)O2,3.3%
5,COc1cc(/C=N/N2CCCCC2)cc(OC)c1OC,-16.6%
6,Cc1ccc(CNc2cccc([N+](=O)[O-])c2)cc1,-13.6%
7,COc1ccc2cc1Oc1ccc(cc1)CC1c3cc(OC)c(cc3CCN1C)Oc1c(OC)c(OC)cc3c1C(C2)N(C)CC3 (stereo not given),-15.7%
8,COc1ccc2c(C)cc(N/N=C/c3ccc(C)s3)nc2c1,-26.5%
9,C/C=C(/C)N(C(C)=O)N(C(C)=O)c1ccc([N+](=O)[O-])cc1[N+](=O)[O-],-18.2%
10,c1ccc(-c2cccc3ccccc23)cc1,6.7%
11,COc1cc(/C=N/NC(=O)c2ccncc2)cc(OC)c1OC,-48.5%
12,CC(C)(C)c1cc(C2COC(=O)COCCOCC(=O)OCCOCCO2)cc(C(C)(C)C)c1O (stereo not given),-13.8%
13,O=C(O)C1(c2ccc(Cl)cc2)CCCC1,8.75%
14,CCCCCCCCOC(=O)C12Oc3ccc(-c4ccc5c(c4O)C(O)=C4C(=O)CC(C)C(O)C4(C(=O)OCCCCCCCC)O5)c(O)c3C(O)=C1C(=O)CC(C)C2O (stereo not given),2.95%
15,CCOC(=O)c1nc2cc(C)c(C)cc2[nH]c1=O,-5.4%
16,CC1CC(C)(C)N=C(Cc2ccccc2)O1 (stereo not given),-11.6%
17,O=C(O)COC1CC(=O)N2c3ccccc3C34CCN5C(=O)C(=O)C(CC53)C1C24 (stereo not given),-24.9%
18,C=CCNC(=S)N/N=C\c1cc(OC)c(OC)c(OC)c1,-44.5%
19,CC(CN1CCCC1)C(O)(Cc1ccccc1)c1ccccc1 (stereo not given),-2.7%
20,CCCCCCCCCCCCC/C=C/[C@H]1[C@@H](C(=O)OC)N1S(=O)c1ccc(C)cc1 (stereo not given in full),-27.6%

row,SMILES,growth inhibition
1,CCOC(=O)C(C)Oc1ccccc1[N+](=O)[O-] (stereo not given),-41.2%
2,N#CC1(C#N)N[C@@H](c2ccsc2)[C@H]2C(=O)N(c3ccccc3)C(=O)[C@H]21,-8.2%
3,COC(=O)C(C)CN1CC(C)OC(C)C1 (stereo not given),-26.2%
4,C=CCCCCCCCCC(=O)Cl,3.35%
5,CCCCCCCCCCCCCCCC(C)(C)O,-27.6%
6,COc1ccc(-c2nc3ccccc3c(=S)n2OC(C)=O)cc1,77.2% (active)
7,C[Si](C)(CCl)N[Si](C)(C)CCl,-33.9%
8,COc1ccc(C(C#N)N2CCCC2)cc1 (stereo not given),-37.9%
9,CCO/C=N\C1=C(C#N)SC2=N/C(=C\c3ccc(OC)cc3)C(=O)N21,-25.1%
10,CCCCCCCCCCCCCCCCOc1ccc(C)cc1,-29.5%
11,COc1ccc(C(C(N)=O)N2CCCC2)cc1 (stereo not given),-19.6%
12,Cn1c2c(c3ccccc3c1=O)C(=O)c1ccccc1-2,-14.2%
13,S=C(NNc1ccccc1)NC1CCCCC1,-37.2%
14,CC(C)O/N=C/c1cc(NC(=S)OC(C)C)ccc1Cl,-8.75%
15,Cc1cc(S(=O)(=O)O)c(NC(=O)c2oc3cc(O)ccc3c(=O)c2C)cc1Cl,-22.9%
16,O=C1CC(c2ccccc2)NCCCCN2CC(CN1)C(C(O)c1ccccc1)C2=O (stereo not given),-34.8%
17,O=C1CCC2CN3CCc4c([nH]c5ccccc45)C3CC2C1 (stereo not given),14.4%
18,CCOC(=O)c1sc(N)c(C(=O)OCC)c1C,-46.8%
19,COc1ccc(/C(C#N)=C2C=C(Cl)/C(=N/O)C=C/2Cl)cc1,-7.45%
20,CC/C(=C\c1cccc([N+](=O)[O-])c1)C(=O)O,-25.6%
